IMPase inh: IMPase inhibition in cells. 120,000 tested, under 10 active. CHO-M1 cells, IP1 accumulation, HTRF TR-FRET ratio. inhibition (IP1 accumulation), % at 46.1 µM. P97697; active means well fitted curve in the direction sought with a large enough effect in the signal ratio, not every such curve was filed as active; inconclusive means small, poorly fitted or top-dose-only effect, or a change in a side signal; inactive means no such curve, though single readings can be large or run the other way; the % refers to the signal ratio;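 further: cells stimulated with carbachol in lithium chloride buffer; plate controls were DMSO basal wells for no effect and reference inhibitor wells for full effect; higher means more IMPase inhibition seen as more IP1 and lower FRET ratio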
Target sequence (P97697 whole entry, looked up): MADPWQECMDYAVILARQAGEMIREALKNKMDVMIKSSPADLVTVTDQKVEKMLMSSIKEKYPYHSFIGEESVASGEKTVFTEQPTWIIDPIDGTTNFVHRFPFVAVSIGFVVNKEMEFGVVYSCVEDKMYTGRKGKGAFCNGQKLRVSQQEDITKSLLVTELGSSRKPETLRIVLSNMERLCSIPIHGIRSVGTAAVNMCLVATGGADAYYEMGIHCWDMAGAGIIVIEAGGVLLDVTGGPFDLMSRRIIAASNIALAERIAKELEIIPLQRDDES
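Elevated IP1 in lysates lowers TR-FRET signal (665/620 ratio and 620 channel reported). Cells were CHO-M1, given carbachol (50 uM as added) plus 50mM LiCl, pH 7.4, 30 min, 37C; compounds titrated up to 46 uM; AC50 by Hill equation.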
ALDH1A1 inh: inhibitors of human aldehyde dehydrogenase 1A1; Purified ALDH1A1, NADH fluorescence, propionaldehyde substrate; Potency, µM (titrated, usually from 75.3 µM), without a hit: top-dose activity, negative = inhibition, usual class: inhibitors; 220,000 tested, 7.3% active;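 further: potency means the concentration at half of the fitted maximal effect; plate controls were no enzyme wells and a reference inhibitor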
HPGD block: HPGD (human) dehydrogenase inhibition; purified HPGD, NADH fluorescence kinetic, PGE2 substrate; AID 894; 150,000 tested, 4.3% active; Potency, µM, inactives show at the top dose activity change, negative = inhibition, usual class: inhibitors; P15428; further: potency means the concentration at half of the fitted maximal effect
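20 nM HPGD preincubated 15 min at room temperature with compound in 50 mM Tris-HCl pH 8, 0.01% Tween 20. Started with 1 mM NAD+ and 30 uM prostaglandin E2; NADH fluorescence (360/450 nm) read 5 times over 30-s intervals, last minus first.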
Starred values were filed as active, the others as inactive; ? = inconclusive; / = no result given; [ ] = dose if it differs, or a comment. Hits are enriched below; roughly 9% of the tested compounds scored in any of these assays. Unless noted, the call rests on the fitted dose curve; in most records, active means well fitted inhibition curve with a large enough effect (not every such curve was filed as active); inconclusive means small, poorly fitted or top-dose-only effect, or another doubt; inactive means no such curve, though single readings can be large or run the other way. Unless noted, on the % scale 0 is the no-effect control and ±100 the full control effect.

SMILES	IMPase inh	ALDH1A1 inh	HPGD block
O=C1Nc2c(c(=O)[nH]c(=O)n2-c2ccc(Cl)cc2)C1(NS(=O)(=O)c1ccccc1)C(F)(F)F (stereo not drawn)	-6.1	/	/
CCOc1ccc(CC(=O)OCn2nnc3ccccc3c2=O)cc1	/	-4.5%	/
CCCc1[nH]nc2c1C(c1cccc(OC)c1)C(C#N)=C(N)O2 (stereo not drawn)	1.8	20µM*	-1.5%
O=C(CCC(=O)c1cccs1)NCC(=O)Nc1ccc(F)c(F)c1F	/	-8.7%	-5.6%
CSC(N)=NCCC[C@H](N)C(=O)O	/	4.3%	-5.0%
CCOC(=O)C1=C(O)/C(=C/c2cc(OC)c(O)c(OC)c2)SC1=Nc1ccc(OC)cc1	/	0.5%	-20.4%
O=C(/C(=C/O)N=Nc1ccccc1)c1ccncc1	9.1	1.26µM*	-22.9%
CCN(CC)C1=N/C(=C\c2ccc(OC)cc2)C(=O)N1c1ccccc1	/	?	-19.6%
NCCCCC(N)C(=O)NC(Cc1ccc(O)cc1)C(=O)NC(CCCCN)C(=O)O (stereo not drawn)	/	-7.6%	-18.6%
O=C(Nc1nc(-c2ccccn2)cs1)C1COc2ccccc2O1 (stereo not drawn)	0.1	5.8%	-10.1%
COc1ccc(N(C(=O)c2cccc([N+](=O)[O-])c2)S(=O)(=O)c2cccs2)cc1	/	25.1µM*	/
COc1ccc(S(=O)(=O)N(C)C)cc1NC(C)C(=O)Nc1cccc(C#N)c1 (stereo not drawn)	/	-10.8%	/
CC1(C)CC(=O)C(C(c2ccc(F)cc2)C2C(=O)CC(C)(C)CC2=O)C(=O)C1	/	?	-7.1%
c1ccc(C(c2nnnn2C2CCCC2)N2CCN(c3nc4ccccc4s3)CC2)cc1 (stereo not drawn)	4.3	14.1µM*	-6.5%
COc1cc(/C=N/N2C(=O)c3ccccc3C2=O)ccc1O	/	?	-14.0%
Cn1c(=O)n(C)c2cc(N3CCOCC3)c(NC(=O)c3c(F)cccc3F)cc21	-2.2	/	/
CC(C)N(C)CCOC(=O)c1ccccc1Br	/	14.8%	-0.9%
Cn1c(SCC(=O)c2ccccc2)nnc1-c1cccc(N)c1	-2.7	?	-8.2%
O=C(O/N=C\c1ccc(N2CCCCC2)c([N+](=O)[O-])c1)c1ccc(Cl)cc1Cl	10.0	?	-6.4%
COc1cc2c(C)nc(C)c(C#N)c2cc1OC	-4.4	-15.1%	-20.1%
CCN(CC)S(=O)(=O)c1ccc2c(c1)c(C(=O)O)cn2C	-2.7	-1.4%	-11.7%
c1ccc(-n2nnc(-c3cccnc3)n2)cc1	/	1.1%	/
COC(=O)/C=C/COc1ccccc1[N+](=O)[O-]	/	-7.1%	/
Cc1nn(C)c(C)c1S(=O)(=O)N1CCC(C(=O)NCC2COc3ccccc3O2)CC1 (stereo not drawn)	2.8	9.4%	-5.8%
COc1ccc(NC(=O)C2C3C=CC(C3)C2C(=O)NCc2ccco2)c(OC)c1 (stereo not drawn)	6.0	?	25.1µM*
SMILES	IMPase inh	ALDH1A1 inh	HPGD block
Cc1nc2c(C#N)cnn2c2c1CCN2CC1CCCO1 (stereo not drawn)	/	-5.4%	/
CCS(=O)(=O)N1CCN(C(=O)c2ccco2)CC1	3.3	0.1%	-3.8%
FC(F)(F)c1ccccc1-c1ccc2ncnc(NC3CCNCC3)c2c1	/	9.0%	-7.0%
CC(=O)Nc1ccc(NC(=O)C/C(C)=N/NC(N)=S)cc1	/	22.4µM*	/
COc1cccc(-n2nnc3c(=O)n(CC(=O)N4CCC(Cc5ccccc5)CC4)cnc32)c1	3.0	2µM*	-24.8%
O=C(Nc1ccccc1)[C@@]12C[C@@H]1/C(=N/O)c1ccccc1O2	2.7	-3.3%	-22.1%
CCOC(=O)c1c(N2C(=O)C=CC2=O)sc(C)c1C	-13.7	0.501µM*	2µM*
COc1ccc(Cc2nnc(NC(=O)Cn3cnc4c3c(=O)n(C)c(=O)n4C)s2)cc1OC	9.0	?	14.1µM*
COc1cc(/C=C2/S/C(=N/S(=O)(=O)c3ccccc3)NC2=O)c([N+](=O)[O-])cc1OC	-0.6	-3.2%	5.01µM*
O=C(CSc1ncnc2c1oc1ccccc12)N1CCCc2ccccc21	-0.1	?	-18.9%
Cc1cc(N=CC2=C(O)CC(C)(C)CC2=O)no1	7.1	-7.4%	-1.2%
C=CCN1C(c2ccccc2)=CS/C1=C(/C#N)c1nnc(N2CCOCC2)n1-c1ccccc1	/	5.62µM*	-28.5%
COc1ccc(N=Cc2ccc(-c3ccccc3)o2)cc1	/	3.16µM*	/
O=C(c1cnccn1)N1CCC2(CC1)CCN(c1ccccn1)CC2	/	3.3%	-9.3%
COc1ccc(CC(NC(C)=O)C(=O)NC2CCN(c3nnnn3-c3ccccc3)CC2)cc1 (stereo not drawn)	3.5	2.51µM*	-8.3%
